In PubChem BioAssay (EPA / NIEHS):
Several values for one entry are separate records, joined by “and”; a condition that tells them apart may be missing. Equal entries are not always repeated. Results filed as inconclusive are left out. Some structures have more than one record in an assay (separate samples or runs), and their calls can disagree. Activity calls are given as the source filed them. Rule for the calls: active = hit-call score of the fitted dose curve at least 0.9, where 1 is the maximum; inconclusive = response in the unintended direction; inactive = score below 0.9.

target: chicken Estrogen Receptor (ERa), ESR1 (gene 396099) (UniProt P06212); assay: ATG_chERa_XSP2: Attagene TRANS-FACTORIAL Multi-Species (XSP2) HepG2 Assay for chicken Estrogen Receptor (ERa) (AID 2283817);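 note: actives raise reporter signal above DMSO so AC50 reflects ER activation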
Protocol: ATG_XSP2_multi-species_TRANS is a cell-based, multiplexed assay created by modifying the existing Attagene TRANS-FACTORIAL system to include a panel of nuclear receptors from some or all the following species: human (Homo sapiens), mouse (Mus musculus), frog (Xenopus laevis), zebrafish (Danio rerio), chicken (Gallus gallus), and turtle (Chrysemys picta). The ECOTOX-FACTORIAL format uses HepG2, a human liver cell line, with measurements taken at 24 hours after chemical dosing in a 24-well plate. Xsp2 included 3 nM 6-alpha-fluorotestosterone and 1.5 nM norgestrel to stimulate the androgen receptor.ATG_chERa_XSP2 is one of 29 assay components measured or calculated from the ATG_XSP2_multi-species_TRANS assay. It is designed to make measurements of mRNA induction, a form of inducible reporter, as detected with fluorescence intensity signals by Reverse transcription polymerase chain reaction (RT-PCR) and Capillary electrophoresis technology.The assay endpoint ATG_chERa_XSP2 was analyzed in the positive analysis fitting direction relative to DMSO as the negative control and baseline of activity. Using a type of inducible reporter, measures of mRNA for gain-of-signal activity can be used to understand the reporter gene at the transcription factor-level as they relate to the gene ER. Furthermore, this assay endpoint can be referred to as a primary readout, because this assay has produced multiple assay endpoints where this one serves a reporter gene function. To generalize the intended target to other relatable targets, this assay endpoint is annotated to the nuclear receptor intended target family, where the subfamily is steroidal.
Human liver HepG2 cells are transiently transfected with multiple reporter transcription units (MRTUs) in 6-well plates using FuGene 6 reagent (Roche; 3 ml FuGene/1 mg DNA). The MRTU constructs are regulated by a cis-regulating element (promoter). […] A major difference between the CIS and TRANS system is that in CIS activities of endogenous TFs are measured, whereas the TRANS assay evaluates changes in activities of exogenous, chimeric NR-Gal4 proteins. […] At the end of 24 hour incubation, total RNA was isolated using TriZol reagent (Invitrogen). The isolated RNA is then reverse-transcribed using oligo(dT) primer and Mo-MLV reverse transcriptase (Invitrogen) with DNAse I (Ambion) treatment for 30 min. The one-tenth of the produced cDNA was amplified by PCR using Taq DNA polymerase (Invitrogen) and two reporter sequence-specific primers. The PCR products were fluorescently labeled by primer extension with 6-arboxyfluorescein (6-FAM) 5'-labeled reporter sequence-specific primer (2 min at 95 C, 20 s at 68 C and 10 min at 72 C) and these products were digested with 5U of HpaI (New England Biolabs) for 2h at 37 C. The fragments were purified using Qiaquick PCR columns (Qiagen), analyzed on an ABI 3130xL genetic analyzer (Applied Biosystems) with peak positions identified by using a set of X-rhodamine (ROX)-labeled MapMarker1000 molecular weight standards (BioVentures). The raw capillary electrophoresis data was processed using Attagraph software (Attagene).

Chain of chicken Estrogen Receptor (ERa), ESR1 (gene 396099) (P06212 whole entry, looked up): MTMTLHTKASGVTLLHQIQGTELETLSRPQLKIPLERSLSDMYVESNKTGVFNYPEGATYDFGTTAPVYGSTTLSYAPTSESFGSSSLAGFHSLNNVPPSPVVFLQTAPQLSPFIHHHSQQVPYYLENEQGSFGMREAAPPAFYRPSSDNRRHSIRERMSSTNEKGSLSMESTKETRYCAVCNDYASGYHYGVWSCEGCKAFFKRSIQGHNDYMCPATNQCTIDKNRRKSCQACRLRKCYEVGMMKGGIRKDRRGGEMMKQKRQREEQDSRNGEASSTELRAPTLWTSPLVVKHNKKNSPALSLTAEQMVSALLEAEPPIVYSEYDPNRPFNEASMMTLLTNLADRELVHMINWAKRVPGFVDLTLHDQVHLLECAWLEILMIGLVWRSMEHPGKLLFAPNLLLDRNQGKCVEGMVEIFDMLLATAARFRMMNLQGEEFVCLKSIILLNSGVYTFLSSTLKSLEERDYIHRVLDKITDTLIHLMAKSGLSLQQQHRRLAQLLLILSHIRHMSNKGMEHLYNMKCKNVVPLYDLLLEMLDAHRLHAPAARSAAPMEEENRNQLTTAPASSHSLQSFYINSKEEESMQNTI

SMILES | AC50 | outcome
Oc1cc(Cl)ccc1Oc1ccc(Cl)cc1Cl | 7.48 µM (active) | 
COP(=S)(OC)Oc1ccc(SC)c(C)c1 | 27.5 µM (active) | 
O=C(O)C(F)(F)C(F)(F)C(F)(F)C(F)(F)C(F)(F)C(F)(F)C(F)(F)F | 37.9 µM (active) | 
COP(=S)(OC)Oc1ccc([N+](=O)[O-])cc1 | 27.7 µM (active) and 20.6 µM (active) | 
O=S(=O)(O)C(F)(F)C(F)(F)C(F)(F)C(F)(F)C(F)(F)C(F)(F)C(F)(F)C(F)(F)F |  | inactive
CC(C)(C)C(O)/C(=C\c1ccc(Cl)cc1Cl)n1cncn1 (configuration not stated) | 16 µM (active) | inactive
Oc1ccc(Cl)cc1Cc1ccccc1 |  | inactive
CC1(C)C(C=C(Cl)Cl)C1C(=O)OC(C#N)c1ccc(F)c(Oc2ccccc2)c1 (configuration not stated) |  | inactive
O=S1OCC2C(CO1)C1(Cl)C(Cl)=C(Cl)C2(Cl)C1(Cl)Cl (configuration not stated) |  | inactive
CCCN(CCOc1c(Cl)cc(Cl)cc1Cl)C(=O)n1ccnc1 |  | inactive
CCCN(CCC)c1c([N+](=O)[O-])cc(C(F)(F)F)cc1[N+](=O)[O-] |  | inactive
